According to PubChem BioAssay AID1159580 (chemical genetic matrix, 2015):
Where “and” joins values, the source holds several entries; their conditions need not be identical. Identical values can stand only once. Among all 5,500 compounds or so, about 2,000 (36%) were called active. Not shown: some 18% with an inconclusive outcome. Rule as the data show it: active = normalized growth mostly below about 0.91 (no sharp cut-off); inconclusive = no clear call, values can overlap the other calls; inactive = mostly above about 0.92. The list shows a part of the results.

Experiment: chemical genetic growth profiling, strain panel (AID 1159580);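 also: tested at 20 µM; growth read once vehicle control cultures reached saturation at 30 °C; 1 = growth at the plate median or of vehicle wells; lower values mean less growth of the strain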
Settings: S. cerevisiae deletion strains, growth OD

Measured: normalized growth

Clc1ccc(COC(Cn2ccnc2)c2ccc(Cl)cc2Cl)c(Cl)c1 (configuration not stated)
active: locus YAL013W, strain DEP1, hits give low values 0.0568 | locus YAL021C, strain ccr4, hits give low values 0.0668 | locus YAL026C, strain drs2, hits give low values 0.0674 | locus YAL030W, strain snc1, hits give low values 0.0581 | locus YBL061C, strain skt5, hits give low values 0.0608 | locus YBR009C, strain hhf1, hits give low values 0.0655 | locus YBR021W, strain FUR4, hits give low values 0.0874 | locus YBR023C, strain chs3, hits give low values 0.0682 | locus YBR171W, strain sec66, hits give low values 0.0803 | locus YBR229C, strain ROT2, hits give low values 0.0268 | locus YBR231C, strain swc5, hits give low values 0.0764 | locus YBR279W, strain paf1, hits give low values 0.0803 | locus YCL011C, strain gbp2, hits give low values 0.0572 | locus YCL016C, strain dcc1, hits give low values 0.0647 | locus YCL029C, strain bik1, hits give low values 0.0612 | locus YCL061C, strain MRC1, hits give low values 0.065 | locus YCL069W, strain vba3, hits give low values 0.0638 | locus YCR088W, strain abp1, hits give low values 0.0654 | locus YDL005C, strain med2, hits give low values 0.0803 | locus YDL035C, strain GPR1, hits give low values 0.0505 | locus YDL040C, strain nat1, hits give low values 0.0613 | locus YDL074C, strain BRE1, hits give low values 0.0763 | locus YDL101C, strain DUN1, hits give low values 0.0503 | locus YDL134C, strain PPH21, hits give low values 0.0516 | locus YDL185W, strain tfp1, hits give low values 0.0554 | locus YDL192W, strain arf1, hits give low values 0.0597 | locus YDR001C, strain nth1, hits give low values 0.0613 | locus YDR069C, strain doa4, hits give low values 0.065 | locus YDR101C, strain arx1, hits give low values 0.0587 | locus YDR137W, strain rgp1, hits give low values 0.111 | locus YDR150W, strain NUM1, hits give low values 0.0575 | locus YDR159W, strain sac3, hits give low values 0.0885 | locus YDR162C, strain NBP2, hits give low values 0.0451 | locus YDR195W, strain ref2 0.126 | locus YDR297W, strain sur2, hits give low values 0.0574 | locus YDR318W, strain mcm21, hits give low values 0.0643 | locus YDR334W, strain swr1, hits give low values 0.0662 | locus YDR335W, strain msn5, hits give low values 0.0617 | locus YDR388W, hits give low values 0.056 | locus YDR392W, strain spt3, hits give low values 0.101 | locus YDR502C, strain sam2, hits give low values 0.0624 | locus YEL003W, strain gim4, hits give low values 0.0564 | locus YEL037C, strain rad23, hits give low values 0.0601 | locus YEL061C, strain CIN8 (second series), hits give low values 0.0638 | locus YEL061C, strain CIN8, hits give low values 0.0482 | locus YER015W, strain faa2, hits give low values 0.0604 | locus YER016W, strain bim1, hits give low values 0.0607 | locus YER110C, hits give low values 0.0744 | locus YER111C, strain swi4, hits give low values 0.0809 | locus YER155C, strain BEM2 (second series), hits give low values 0.0947 | locus YER155C, strain BEM2, hits give low values 0.0667 | locus YER167W, strain BCK2, hits give low values 0.0577 | locus YFR010W, strain ubp6, hits give low values 0.0709 | locus YGL078C, strain dbp3, hits give low values 0.0696 | locus YGL086W, strain mad1, hits give low values 0.0583 | locus YGL167C, strain pmr1, hits give low values 0.0799 | locus YGL173C, strain kem1, hits give low values 0.072 | locus YGL227W, strain vid30, hits give low values 0.067 | locus YGL240W, strain doc1, hits give low values 0.0883 | locus YGL248W, strain PDE1, hits give low values 0.0461 | locus YGL253W, strain hxk2, hits give low values 0.0558 | locus YGR078C, strain PAC10, hits give low values 0.0558 | locus YGR135W, strain pre9, hits give low values 0.0676 | locus YGR229C, strain SMI1, hits give low values 0.0622 | locus YGR252W, strain gcn5, hits give low values 0.155 | locus YHR013C, strain ard1, hits give low values 0.106 | locus YHR027C, strain rpn1, hits give low values 0.0625 | locus YHR030C, strain SLT2, hits give low values 0.0509 and 0.102 | locus YHR079C, strain IRE1 (second series), hits give low values 0.0623 | locus YHR079C, strain IRE1, hits give low values 0.124 | locus YHR094C, strain hxt1, hits give low values 0.0654 | locus YHR129C, strain ARP1, hits give low values 0.0576 | locus YHR142W, strain chs7, hits give low values 0.0767 | locus YHR200W, strain rpn10, hits give low values 0.0606 | locus YIL066C, strain RNR3, hits give low values 0.0442 | locus YIL073C, strain SPO22, hits give low values 0.115 | locus YIL125W, strain kgd1, hits give low values 0.0693 | locus YIR030C, strain dcg1, hits give low values 0.0593 | locus YJL092W, strain hpr5, hits give low values 0.061 | locus YJL095W, strain BCK1 (second series), hits give low values 0.059 | locus YJL095W, strain BCK1, hits give low values 0.0515 and 0.106 | locus YJL115W, strain asf1, hits give low values 0.0748 | locus YJL129C, strain trk1, hits give low values 0.0933 | locus YJL134W, strain LCB3, hits give low values 0.0457 | locus YJL154C, strain vps35, hits give low values 0.062 | locus YJL164C, strain tpk1, hits give low values 0.0667 | locus YJL166W, strain qcr8, hits give low values 0.0609 | locus YJL168C, strain set2, hits give low values 0.0574 | locus YJL187C, strain SWE1 (second series), hits give low values 0.0406 | locus YJL187C, strain SWE1, hits give low values 0.0602 | locus YJR043C, strain POL32, hits give low values 0.0602 | locus YJR066W, strain TOR1, hits give low values 0.0025
